# A selection: hits, their analogues and other compounds. The true share with any hit is near 18%.
# DT40 TDP1 no CPT: qHTS for Inhibitors of human tyrosyl-DNA phosphodiesterase 1 (TDP1): qHTS in cells in absence of CPT. DT40 Tdp1-/- hTDP1 cells, no CPT, ATP luminescence, 48 h. Potency, µM (series often up to 46.2 µM), without a hit: top-dose activity change, negative = growth inhibition, most hits filed as inhibitors. hit rate 15% among 420,000. AID 686978, 2013; note: potency is the fitted concentration of half-maximal effect; nearly all actives have a fitted effect of over 55% in size
#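 Cells were dispensed at 400 per well, compounds added by pin tool, plates incubated ≥48 hr at 37 °C, then CellTiter-Glo added for 30 min at room temperature before luminescence reading. Line: DT40 Tdp1-/- complemented with hTDP1; camptothecin omitted.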
# TDP1 block: qHTS Assay for Inhibitors of Tyrosyl-DNA Phosphodiesterase (TDP1) | hit rate 0.28% among 350,000 | AID 485290, 2010 | Tyrosyl-DNA phosphodiesterase 1 (Homo sapiens), Q9NUW8 | Potency, µM (titrated, usually from 130 µM), for the others: at the highest dose activity change, negative = inhibition, hits mostly inhibitors | recombinant TDP1, AlphaScreen DNA substrate cleavage; note: potency is the fitted concentration of half-maximal effect; nearly all actives have a fitted effect of over 40% in size
#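 Enzyme-compound mixtures sat 15 min at room temperature, followed by a 5 min reaction with 15 nM final substrate and 10 min with AlphaScreen beads. Recombinant human Tdp1 was used at 1 nM final.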
# DT40 TDP1 CPT: qHTS for Inhibitors of human tyrosyl-DNA phosphodiesterase 1 (TDP1): qHTS in cells in presence of CPT; chicken DT40 Tdp1-/-;hTDP1 cells + 20 nM CPT, ATP luminescence, 48 h; Potency, µM (highest dose often 46.2 µM), for the others: at the top dose activity change, negative = growth inhibition, hits mostly inhibitors; hit rate 12% among 420,000; AID 686979, 2013; note: potency is the fitted concentration of half-maximal effect; nearly all actives have a fitted effect of over 55% in size
#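 Chicken DT40 Tdp1-/- cells complemented with human TDP1, 400 cells/well, exposed to compounds plus 20 nM camptothecin for at least 48 h at 37 C; viability read as ATP content by CellTiter-Glo luminescence.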
# IL-1B inflam inh: qHTS for Inhibitors of Inflammasome Signaling: IL-1-beta AlphaLISA Primary Screen; THP-1 LPS/ATP IL-1B secretion, AlphaLISA, 16 h; stronger effect = lower value; activity change, % at 57.5 µM; hit rate 4.7% among 360,000; AID 743279, 2014; in the data active = activity change below about -50%; inconclusive = mostly about -30% to -49%
#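 Secreted IL-1B measured by AlphaLISA bead assay after 16 h compound exposure of THP-1 cells; compounds (final up to 57.5 uM) added 1 h before LPS (250 ng/mL) and ATP (1.25 mM) stimulation; lower signal means less secretion.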
# CtBP-E1A inh: qHTS Assay for Inhibitors of the CtBP/E1A Interaction | AlphaScreen GST-E1A/His-CtBP binding, 1536-well; stronger effect = lower value | hit rate 0.49% among 340,000 | activity change, % (no concentration beside the values) | CtBP / adenovirus E1A interaction (AlphaScreen) | AID 651724, 2012; in the data active = activity change below about -65%; inconclusive = mostly about -30% to -63%
#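 AlphaScreen with 125 nM GST-E1A and 125 nM His-CtBP (5X stocks) in Tris pH 8.0, 300 mM NaCl, BSA, Tween 20, TCEP. Compounds preincubated 2 h at 37 deg C, then glutathione donor/nickel acceptor beads added for 1 h at 37 deg C in dark.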
# Six1-Eya2 inh: qHTS Assay for Inhibitors of the Six1/Eya2 Interaction | Homeobox protein SIX1 (Homo sapiens) + Protein phosphatase EYA2 (Homo sapiens), … | AlphaScreen GST-Six1/His-Eya2 binding, biochemical; stronger effect = lower value | activity change, % (test concentration not listed) | hit rate 0.56% among 360,000; in the data active = activity change below about -65%; inconclusive = mostly about -30% to -63%
#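 GST-Six1 + His-Eya2 (5X stock: 250/500 nM); Tris pH 8.0, 300 mM NaCl, 0.05% BSA, 0.02% Tween 20; GSH donor/Ni acceptor beads; 1 h 37 °C dark; AlphaScreen readout.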
# * = called active by the depositor; ? = inconclusive; . = no result shown; [ ] = dose if it differs, or a comment. Unless noted, calls come from the whole dose curve; as a rule, active = well fitted curve in the direction sought with a large enough effect; inconclusive = small, poorly fitted or top-dose-only effect, or another doubt; inactive = no such curve, though single readings can be large; an effect the other way counts as inactive or inconclusive. % is set by controls: 0 for no effect and ±100 for the full control effect.
SMILES,DT40 TDP1 no CPT,TDP1 block,DT40 TDP1 CPT,IL-1B inflam inh,CtBP-E1A inh,Six1-Eya2 inh
Cc1ccc(NS(=O)(=O)c2cc([N+](=O)[O-])ccc2N/N=C/c2sc(N3CCOCC3)nc2-c2ccccc2)c(C)c1,18µM*,.,21µM*,0,5,1
NS(=O)(=O)c1ccc(-c2ccc(/C=C3\SC(=S)N(C4CCS(=O)(=O)C4)C3=O)o2)cc1 (stereo unspecified),?,8%,?,?,-8,-10
COc1ccc(/C=C(\C#N)C(=O)NCc2ccccc2)cc1O,-29%,-1%[0.0935 µM],-29%,-86*,0,0
O=C(Nc1ccc(F)cc1)c1ccc(S(=O)(=O)N2CCCC2)cc1,?,.,2%,-75*,22,11
CC(=O)Nc1nonc1-c1nnc(SCc2ccc(F)cc2Cl)n1C,15µM*,5%,?,.,.,.
COc1ccc(C(=O)NC(=S)N(CCC(C)C)c2c(N)n(Cc3ccccc3)c(=O)[nH]c2=O)cc1,-15%,8%,0%,?,-6,-9
Cc1cc(OC(C)C(=O)Nc2ccncc2)ccc1Cl (stereo unspecified),23µM*,4%,13µM*,20,.,-1
Cc1ccc(N2C(=O)Nc3cc(Cl)c(Cl)cc3N2O)cc1Cl,-1%,8%,16%,0,16,7
COc1ccccc1CNC(=O)C1Cc2cc(S(=O)(=O)N3CCCCC3)ccc2N1C(C)=O (stereo unspecified),18%,5%,3%,-6,-1,-2
COc1ccc(OC)c(NC(=O)[C@H](CSCc2ccccc2)N2Cc3ccccc3C2=O)c1,?,7%,21µM*,.,.,.
COc1cccc(Cn2c(=O)n(-c3cccc(Cl)c3)c(=O)c3c4c(sc32)CN(C(C)=O)CC4)c1,18µM*,5%,?,.,.,.
COc1cc(/C=N/NC(=O)CNC(=O)c2cccs2)ccc1O,-24%,-5%,-11%,11,-4,-17
CC1CC(C)CN(Cc2nc(N)nc(Nc3ccc4ccccc4c3)n2)C1 (stereo unspecified),21µM*,1%,23µM*,?,-7,-16
FC(F)(F)c1cccc(NC(=S)N2CCN(c3ccccc3)CC2)c1,?,1%,-26%,11,-2,3
CN1C(=O)[C@H]2[C@@H](c3ccc(C(F)(F)F)cc3)N[C@]3(CCCN(Cc4ccc(C(F)(F)F)cc4)C3=O)[C@H]2C1=O,18µM*,.,23µM*,-4,-12,-7
O=C(O)c1ccc(/C=C2\COc3ccccc3C2=O)cc1,18µM*,-2%,?,-105*,-11,-19
CCc1noc(C)c1C(=O)N1CCN(S(=O)(=O)c2cccs2)CC1,3%,-1%,7%,16,4,4
CC(Oc1ccc2c(-c3ccccc3)cc(=O)oc2c1)C(=O)O (stereo unspecified),3%,3%,-19%,-5,0,-1
COc1ccc(C(=O)NCC(=O)N2CCC3(CC2)NCCc2[nH]cnc23)cc1,26%,1%,-12%,27,-15,3
COCCNC(=O)/C(C#N)=C/c1c(N2CCN(c3ccccc3)CC2)nc2ccccn2c1=O,18µM*,.,-30%,-3,.,-12
Cc1ccc2nc(-c3ccsc3)c(Nc3ccc(C(C)C)cc3)n2c1,-9%,0%,-19%,.,.,.
CCC(C)NC(=O)C(NS(=O)(=O)c1cccc2nsnc12)c1ccccc1 (stereo unspecified),-9%,-2%,1%,-7,3,3
